High-throughput results as filed in PubChem.
MITF act: activators of MITF-driven TRPM1 promoter activity in SK-MEL-5 cells | SK-MEL-5 TRPM1-promoter luciferase, 24 h; % of positive control, neutral wells = 0 | activation, % at 12.5 µM | 300,000 compounds, 0.75% hits | AID 588334;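 active means mean activation of at least 80% with every replicate also reaching 80%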;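 further: 0% = neutral control wells and 100% = parthenolide positive control wells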
GAA850 FXN act: activators of GAA850 frataxin (FXN) promoter; 360,000 compounds, 0.56% hits; activation, % at 6 µM; HEK293 lucGAA850 FXN promoter luciferase reporter, 24 h; percent of 10 µM SAHA response; AID 540364;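 active means activation above the average of all compounds screened plus 3 SD, cutoff fixed separately per campaign, cut at about 7.5% in these data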;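 further: 0% = DMSO wells and 100% = 10 µM SAHA wells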
C2C12 statin: suppressors of simvastatin-induced myotoxicity in C2C12 myotubes. ATP luminescence, 48 h; scaled: DMSO 0, geranylgeraniol control 100. rescue of ATP level, % at 7.49 µM. 330,000 compounds, 0.78% hits;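 active means mean ATP rescue above about 67%, or every replicate alone reaching that limit, limit read from the data, passing the limit was not always enough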;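 further: myotubes were challenged with 10 µM simvastatin during compound exposure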
esBAF inh: SWI/SNF esBAF complex inhibition | mouse ES cells, Bmi1-luciferase knock-in reporter, 24 h; 100% = twice the neutral-well signal | AID 602393 | reporter increase, % at 12.5 µM | 350,000 compounds, 2% hits; in the data active means activation above about 40%;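 further: 0% = median of the plate's neutral control wells and 100% = double that signal; a rise in the Bmi1 reporter signal indicates esBAF inhibition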
Wnt bcat act: activates Wnt/beta-catenin signaling in a reporter cell assay; 300,000 compounds, 1.2% hits; AID 743398; activation, % at 9.35 µM; activator, plate reader; in the data active means activation above about 30%, passing the limit was not always enough;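 further: 0% = neutral control wells and 100% = positive control wells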
Active calls of the source: *; ? = inconclusive; . = not tested or not shown; ! = not active in a repeat. Hits are enriched below; roughly 3.3% of the tested compounds scored in any of these assays.

SMILES	MITF act	GAA850 FXN act	C2C12 statin	esBAF inh	Wnt bcat act
O=C(c1cc(COc2ccc3c(c2)CCCC3)on1)N1CCCC1	123.9*	3.5	0.4	67.8*	1.5
COc1cccc2c1OCC(C(=O)Nc1nccs1)=C2	119.5*	3.3	-5.1	?	?
O=C(Nc1cccc(O)c1)c1cccc(C(=O)Nc2cccc(O)c2)c1	.	-0.1	2.0	-9.1	1.7
O=C(O)c1ccc(-c2ccc(-c3ccccc3)cc2)s1	-81.1	1.6	-6.2	-33.2	.
Nc1ccc(Nc2nc(-c3ccncc3)cs2)cc1	120.2*	-2.4	-124.3	34.5	9.8
COc1ccc(S(=O)(=O)N2CCOCC2)cc1NC(=O)Cc1sc(C)nc1-c1ccc(F)cc1	-1.0	1.4	6.8	-0.3	-0.7
C[C@@H]1CCCCO[C@H](CN(C)C(=O)Nc2ccc3c(c2)OCO3)[C@@H](C)CN([C@H](C)CO)C(=O)c2cc(NC(=O)c3ccncc3)ccc2O1	.	.	.	2.1	.
O=C(Nc1ccccc1)Nc1ccc(F)cc1F	72.2	3.3	.	.	48.4*
O=C(Nc1ccccc1)Nc1nnc(-c2ccccc2)s1	.	0.7	-4.7	50.5*	32.9*
CCC1(C)Nc2ccccc2C(=O)N1O (configuration not stated)	5.9	-1.1	117.8*	5.7	.
c1csc(-c2cn3ccc4ccccc4c3n2)c1	17.3	4.8	-83.1	72.2*	23.2
CC(=O)c1ccc(NC(=S)N2CCCC(CO)C2)cc1 (configuration not stated)	14.4	3.6	.	.	9.6
O=C(COc1ccc(Br)cc1Cl)NC(=O)NC1CCCC1	93.3*	4.0	-1.2	51.5*	38.5*
CCOc1ccccc1Nc1nc(-c2sc(NC(=O)c3cccc(Cl)c3)nc2C)cs1	16.0	0.1	-18.7	64.4*	-0.3
O=C(CCCc1ccccc1)c1ccc2c(c1)OCCO2	-78.0	-16.8	-3.0	-84.1	-11.7
C[C@H]1CN([C@@H](C)CO)C(=O)c2cc(NS(=O)(=O)c3ccccc3)ccc2O[C@@H]1CN(C)S(=O)(=O)c1ccccc1	.	.	14.9	1.0	.
CCCOc1ccc2c(C)c(CC(=O)OC)c(=O)oc2c1	125.5*	2.4	-37.4	67.8*	.
Cc1ccc(NC(=O)Nc2ccnc(-c3cccnc3)n2)cc1	-3.3	-3.0	.	.	54.8*
Cc1cccc(NC(=O)Nc2ccc3c(c2)C(=O)N(C)[C@@H]2CC[C@H](CC(=O)O)O[C@@H]2CO3)c1	.	.	25.7	3.5	.
O=C(C[C@@H]1CC[C@@H](NC(=O)NC2CCCC2)[C@H](CO)O1)NCc1ccc(F)cc1	.	.	2.7	-1.9	.
Cc1ccc(C)c(OCc2cc(C(=O)N3CCOCC3)no2)c1	73.6	5.3	31.5	49.7*	15.0
Cc1ccc(S(=O)(=O)Nc2ccc3c(c2)CC(=O)N([C@H](C)CO)C[C@H](C)[C@@H](CN(C)S(=O)(=O)c2cccs2)O3)cc1	.	.	50.4	4.8	.
C[C@@H]1CN([C@H](C)CO)S(=O)(=O)c2ccc(-c3cccc(F)c3)cc2O[C@@H]1CN(C)S(=O)(=O)c1ccccc1	.	.	-25.8	9.1	.
CN1c2ccc(-c3ccc(C#N)cc3)cc2[C@@H]2[C@@H](CCN2C(=O)Nc2cccc(F)c2)[C@@H]1CO	.	.	-7.7	-6.9	.
C[C@H](NC(=O)C[C@@H]1CC[C@H](NC(=O)Cc2ccccn2)[C@H](CO)O1)c1ccccc1	.	.	-5.5	0.7	.
SMILES	MITF act	GAA850 FXN act	C2C12 statin	esBAF inh	Wnt bcat act
CO[C@@H]1CN(C)C(=O)c2cc(NS(=O)(=O)CC(F)(F)F)ccc2OC[C@H](C)N(Cc2nccs2)C[C@H]1C	.	.	-2.8	2.5	.
O=C(c1cc(COc2ccc(F)c(F)c2)on1)N1CCSCC1	55.4	3.5	-2.0	51.0*	12.0
CCCCn1cnc2sc(-c3ccccc3)cc2c1=O	91.5*	3.0	.	.	.
CC(=O)c1cccc2c(O)c(C3=Nc4ccccc4C3=O)[nH]c12	-37.7	1.0	.	12.9	40.3*
CN(C)C(=O)C[C@@H]1C[C@H]2c3cc(NC(=O)CC4CC4)ccc3O[C@H]2[C@H](CO)O1	.	.	0.3	-0.3	.
O=C(/C=C/c1ccc2c(c1)OCCCO2)c1ccc2ccccc2c1O	50.6	6.8	7.9	45.0*	5.7
Cc1ccc(C(=O)COC(=O)c2cccc(O)c2)s1	53.5	2.8	7.3	62.5*	39.5*
CN1C(=O)c2cc(NC(=O)C3CCOCC3)ccc2OC[C@@H]2O[C@H](CC(=O)NCc3ccc4c(c3)OCO4)CC[C@@H]21	.	.	9.8	-1.8	.
Cc1ccccc1-c1cnc2c(c1)C(=O)N([C@@H](C)CO)C[C@H](C)[C@H](CN(C)C(=O)c1ccccc1)O2	.	.	-1.8	-7.0	.
O=C(Nc1ccc2c(c1)[C@H]1C[C@H](CC(=O)N3CCc4ccccc4C3)O[C@@H](CO)[C@H]1O2)NC1CCCC1	.	.	-1.0	7.4	.
Fc1ccc(NC(=S)Nc2nccs2)cc1	26.1	7.1	.	.	-2.0
OC(c1ccccc1)c1nc(-c2cccs2)cs1 (configuration not stated)	.	1.6	1.8	48.6*	5.6
COc1ccccc1N1CCN(CC(=O)c2ccc(F)cc2)CC1	.	1.7	-5.7	41.9*	0.0
O=C(C[C@@H]1CC[C@H]2[C@@H](COC[C@@H](O)CN2C(=O)c2ccncc2)O1)NCc1ccc(-c2ccccc2)cc1	.	.	-2.5	3.2	.
COc1ccc(-c2nnc(SC(C)C(=O)Nc3cccc(Cl)c3)o2)cc1 (configuration not stated)	86.9*	3.4	-14.6	39.7	39.2*
Cc1ccc(C(=O)Nc2ccsc2C(=O)O)cc1	28.1	3.8	.	.	26.3
CCN(CC)CC(=O)n1c2c(c3ccccc31)CCCC2	4.3	1.7	123.9*	5.6	.
COc1ccc(C(=O)NN(C)c2nc(-c3ccccc3)nnc2C(F)(F)F)cc1	3.9	1.1	74.1*	2.0	.
Cc1ccc(-c2ccc(NC(=O)C3C4C=CC(C4)C3C(=O)O)cc2)o1 (configuration not stated)	.	5.6	-6.5	58.8*	.
Cn1c2ccccc2c2cc([N+](=O)[O-])ccc21	.	1.7	-8.0	3.9	2.5
N#Cc1cccc(NC(=O)c2cc(C3CCCCN3S(=O)(=O)c3cccc4cccnc34)on2)c1 (configuration not stated)	.	0.1	-4.3	52.2*	-3.4
COC(=O)c1cn[nH]c1NC(=S)Nc1ccc(C)cc1Cl	55.2	1.8	-20.8	-7.2	.
Cc1cc(C)c(C#N)c(SCC(=O)Nc2ccc3c(c2)OCO3)n1	24.7	2.3	3.8	18.8	42.3*
COCC(=O)Nc1ccc2c(c1)OCO2	0.2	1.3	.	.	-0.8
